Most compounds without a hit are left out; they make up all but 2.9% or so of the library.
LYPLA2 inh: blocks human lysophospholipase 2, a PME1 counter-screen. AID 2177. inhibition, % at 5.9 µM. O95372. recombinant LYPLA2, FP-Rh probe fluorescence polarization. hit rate 0.38% among 320,000;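 active = inhibition above the screen-wide mean plus 3 SD, limit set per campaign, cut at about 26% in these data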
LYPLA1 inh: counter-screen for PME1 inhibitors: inhibitors of human LYPLA1; O75608; inhibition, % at 5.9 µM; hit rate 0.16% among 320,000; AID 2174; recombinant LYPLA1, FP-Rh probe fluorescence polarization;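 active = inhibition above the mean of all tested compounds plus 3 SD, set per campaign, cut at about 14% in these data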;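 note: inhibitors block serine hydrolase probe labeling of LYPLA1 so polarization falls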
Target sequence (O75608 whole entry, looked up): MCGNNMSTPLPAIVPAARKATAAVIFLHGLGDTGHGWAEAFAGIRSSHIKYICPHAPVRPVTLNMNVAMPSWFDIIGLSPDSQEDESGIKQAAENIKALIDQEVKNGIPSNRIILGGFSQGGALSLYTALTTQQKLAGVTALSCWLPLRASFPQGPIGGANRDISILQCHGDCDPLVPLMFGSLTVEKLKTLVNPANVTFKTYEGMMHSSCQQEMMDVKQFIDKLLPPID
PAFAH1B3 inh: PAFAH1B3 (human) inhibition. recombinant PAFAH1B3, FP-rhodamine probe, fluorescence polarization. inhibition, % at 3.39 µM. hit rate 0.28% among 340,000. AID 492972;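 active = inhibition above the screen-wide average of all tested compounds plus 3 SD, cut at about 25% in these data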
Target sequence (Q15102 whole entry, looked up): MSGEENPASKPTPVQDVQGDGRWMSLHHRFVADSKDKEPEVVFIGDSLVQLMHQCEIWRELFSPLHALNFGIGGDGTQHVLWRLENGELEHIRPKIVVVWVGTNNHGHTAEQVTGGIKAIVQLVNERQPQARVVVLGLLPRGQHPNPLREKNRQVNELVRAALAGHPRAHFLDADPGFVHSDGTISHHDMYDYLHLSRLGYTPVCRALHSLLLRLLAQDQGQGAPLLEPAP
PAFAH1B2 inh: PAFAH1B2 (human) inhibition | hit rate 1.2% among 340,000 | P68402 | recombinant PAFAH1B2, FP-rhodamine activity probe, fluorescence polarization | inhibition, % at 3.39 µM;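 active = inhibition above the mean of all tested compounds plus 3 SD, cut at about 24% in these data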
Target sequence (P68402 whole entry, looked up): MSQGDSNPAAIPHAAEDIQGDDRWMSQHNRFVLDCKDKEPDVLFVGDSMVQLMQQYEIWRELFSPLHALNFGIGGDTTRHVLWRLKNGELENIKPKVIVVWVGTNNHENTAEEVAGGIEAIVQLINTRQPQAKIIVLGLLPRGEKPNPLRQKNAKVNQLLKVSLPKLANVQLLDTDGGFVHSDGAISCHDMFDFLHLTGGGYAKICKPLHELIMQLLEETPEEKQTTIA
PAFAH2 FP inh: PAFAH2 (human) inhibition; inhibition, % at 3.39 µM; recombinant PAFAH2, FP-rhodamine activity probe, fluorescence polarization; hit rate 0.99% among 340,000;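 active = inhibition above the mean over all tested compounds plus 3 SD, cut at about 30% in these data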;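 note: inhibitors block probe labeling of enzyme so polarization drops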
pPAFAH inh: inhibitors of human plasma PAF acetylhydrolase (pPAFAH) | recombinant pPAFAH, FP-rhodamine probe fluorescence polarization | inhibition, % at 3.39 µM | hit rate 1.5% among 330,000;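 active = inhibition above the mean inhibition across the screen plus 3 SD, cut at about 25% in these data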;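 note: inhibitors block binding of the rhodamine activity-based probe so polarization drops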
Large screens that a line does not name were inactive.

CCc1cccc2c1NC(=O)C2=O	none (no result: LYPLA2 inh, LYPLA1 inh, pPAFAH inh)
CCCCCSc1nnc(-c2cc(Br)ccc2N)c(=O)[nH]1	PAFAH1B2 inh 27
O=C(O)c1ccc(Cl)c(S(=O)(=O)Nc2ccc(OCc3ccccc3)cc2)c1	PAFAH1B2 inh 26
COc1ccc(CN(C(C)=O)c2ccccc2C(=O)O)cc1	none
CC1CC(C)CN(C(=O)COC(=O)c2cccc([N+](=O)[O-])c2)C1 (stereo unspecified)	none
O=C(O)c1ccc(N/N=C/c2cc3cc4c(cc3nc2Cl)OCCO4)cc1	pPAFAH inh 30.1
O=Nc1c(O)[nH]c2c(F)cccc12	none
Cc1cccc(N2C(S)=C(C#N)C(=O)NC2c2ccco2)c1 (stereo unspecified)	none
S=C(NCCc1ccc(Cl)cc1)NC1CCCC1	PAFAH1B2 inh 27
Cc1cc(OCC(=O)Nc2cccnc2)c2c(C)c(C)c(=O)oc2c1	none
CC(C)c1ccc(S(=O)(=O)/N=C2/C=C(Sc3ncn[nH]3)C(=O)c3ccccc32)cc1	LYPLA2 inh 36, PAFAH1B3 inh 49, PAFAH1B2 inh 46, PAFAH2 FP inh 51
COc1cc(/C=C/C(=O)OCC(=O)NCC2CCCCC2)ccc1O	PAFAH2 FP inh 88, pPAFAH inh 28
O=C(Cc1ccccc1F)Nc1ccc(SC(F)F)cc1	none
COC(=O)[C@@]1(C)[C@H]2C(=O)N(C)C(=O)[C@H]2[C@H]2CN=C(SCc3ccc(Cl)cc3)N21	PAFAH1B2 inh 29 (no result: LYPLA2 inh, LYPLA1 inh)
Cc1nnc(NC(=O)CCSc2ccccc2)s1	PAFAH1B2 inh 26.6
Cc1ccc(C)c(NC(=O)CN(C)C(=O)C2CCN(S(=O)(=O)c3ccc4c(c3)OCCO4)CC2)c1	none
CCn1c(=O)cc(SCC(=O)NCc2cccnc2)c2ccccc21	none
OCCSc1nnc(Nc2ccccc2)s1	pPAFAH inh 25
Cc1cc(C)c(S(=O)(=O)NCC(=O)NCc2ccccn2)c(C)c1	none
O=C1COc2ccc(C(=O)CSc3nnc(Cc4ccccc4)o3)cc2N1	none
O=c1c(Sc2ccccc2)c(C(F)(F)F)[nH]n1-c1ccccc1	PAFAH1B2 inh 29
Cc1ccc(S(=O)(=O)N2CCN(C(=O)c3cc4c(s3)CCCC4)CC2)cc1	none
COC(=O)c1ccc(NC(=S)NCCc2ccc(OC)cc2)cc1	none
COn1c2c(c3c4no[n+]([O-])c4ccc31)CCCC2	none
O=c1cc(-c2ccc(Cl)c(Cl)c2)[nH][nH]1	pPAFAH inh 25.9
COc1ccc(NS(=O)(=O)c2cccc(-c3n[nH]c(=S)n3Cc3ccccc3)c2)cc1	pPAFAH inh 26.7
C[C@@H](C(=O)Nc1nc2ccc(F)cc2s1)N1C(=O)C2CC=CCC2C1=O (stereo partly specified)	none
Cc1ccc([N+](=O)[O-])cc1NC(=O)Cc1cccs1	pPAFAH inh 27
CN(C)c1cccc(C(=O)NNC(=O)C23CC4CC(CC(C4)C2)C3)c1	none (no result: LYPLA2 inh, LYPLA1 inh)
COc1ccc2c(c1)O[C@@H](c1cccc(C(F)(F)F)c1)[C@H](O)C2=O	PAFAH2 FP inh 71.5
CCOc1cc(C=O)ccc1OCCSc1ccc(C)cc1	PAFAH1B2 inh 30
Cc1ccc(CN2CCSc3ccc(C(=O)NCCCN4CCOCC4)cc32)cc1	none
O=C(O)c1ccccc1C(=O)c1ccc2c(c1)CCC2	none
C[C@H]1COC(=O)[C@@H](Cc2ccc(F)cc2)C/C=C\C[C@@H](CC(=O)N[C@@H](CO)Cc2ccccc2)C(=O)N1	PAFAH1B2 inh 25.2 (no result: LYPLA2 inh, LYPLA1 inh)
Cc1nc(=O)cc(-c2ccccc2)n1-c1ccccc1	none
COc1cc(S(=O)(=O)Nc2ccc(Br)cc2)ccc1N	pPAFAH inh 25
O=[N+]([O-])c1cc(/C=N/N2CCN(Cc3ccccc3)CC2)ccc1Cl	none
CCN(CC)CCNC(=O)CNC(=O)c1nn(-c2ccc(OC)c(OC)c2)c(=O)c2ccccc12	none
COc1ccc(-n2c(SCC(=O)Nc3ccc4c(c3)OCO4)nc3ccccc3c2=O)cc1	none
O=c1ccc2ccc(Oc3ccc(Cl)cc3[N+](=O)[O-])cc2o1	LYPLA2 inh 32
O=C(NCCc1ccccc1)c1nnc(CS(=O)(=O)c2ccccc2)o1	pPAFAH inh 27.9
Cc1c(Cl)cccc1NC(=O)CNC(=O)C1CC(=O)N(CCc2ccccc2)C1 (stereo unspecified)	none
O=C(Cc1ccccc1)O/N=C1\CCCc2ccccc21	none
Cc1nc2c(C(=O)NCc3ccccc3Cl)c[nH]n2c(=O)c1Cl	pPAFAH inh 32
CC(NC(=O)c1ccc(Cn2cc([N+](=O)[O-])cn2)cc1)c1ccccc1 (stereo unspecified)	none
CCN(Cc1ccccc1)C(=O)c1cc2cc(OC)c(OC)cc2[nH]1	pPAFAH inh 33
CCOC(=O)c1c(NC(=O)/C=C/C(=O)O)sc(C)c1-c1ccc(F)cc1	pPAFAH inh 26
N#C/C(=C\c1ccc(O)c([N+](=O)[O-])c1)c1nc2ccccc2s1	PAFAH1B3 inh 31.1, PAFAH1B2 inh 30.3, PAFAH2 FP inh 44.4 (no result: LYPLA2 inh, LYPLA1 inh, pPAFAH inh)
Cc1cccc(OCC(=O)N2CCN(C(=O)c3cccs3)CC2)c1	none
CCOc1ccc(NC(=O)c2cc3n(n2)C(C(F)(F)F)CC(c2ccco2)N3)cc1 (stereo unspecified)	pPAFAH inh 32.9
Clc1ccc(OCCSCc2nc3ccccc3[nH]2)cc1	PAFAH1B2 inh 31.1
CCn1c(C)c(C(C)=O)c(N2CCN(c3ccccn3)CC2)nc1=S	none
Cc1ccc(OCCSCc2nc3ccccc3[nH]2)cc1	none
CC1(OC(=O)c2ccc(Cl)nc2)C(=O)C=C2C=C(c3ccsc3)OC=C2C1=O (stereo unspecified)	pPAFAH inh 47 (no result: PAFAH1B3 inh, PAFAH1B2 inh, PAFAH2 FP inh)
CC1CCCCC1NC(=O)C(=O)NCC1CCCO1 (stereo unspecified)	none

Screening data as filed in PubChem BioAssay.
